# PLK1 PBD inh: blocks phosphopeptide binding to human PLK1 polo-box domain. P53350. Plk1 PBD binding of FITC phosphopeptide, fluorescence polarization. Potency, µM, for the others: max response, negative = inhibition, actives largely listed as inhibitors. 360,000 tested, 2.8% active; further: series mostly up to about 57 µM; nearly all actives have a fitted effect of over 65% in size
# KAT2A inh: blocks human GCN5L2 histone acetyltransferase; GCN5L2 HAT assay, ThioGlo1 CoA-SH fluorescence; 390,000 tested, 0.21% active; Potency, µM (highest dose often 58.9 µM), inactives show top-dose activity change, negative = inhibition, actives largely listed as inhibitors; AID 504327
#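 Titration-based screen in which CoA formation is detected via maleimide probe ThioGlo1 (50uM) turning fluorescent on thiol reaction; substrates H3(1-25) 75uM and acetyl-CoA 70uM, GCN5L2 20nM, 20 min incubation at room temperature.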
# TDP1 cell CPT: growth inhibition of DT40 Tdp1-/-;hTDP1 cells with camptothecin (screen for TDP1 inhibitors); AID 686979; 420,000 tested, 12% active; chicken DT40 Tdp1-/-;hTDP1 cells + 20 nM CPT, ATP luminescence, 48 h; Potency, µM (series often up to 46.2 µM), without a hit: at the highest dose activity change, negative = growth inhibition, hits mostly inhibitors; further: nearly all actives have a fitted effect of over 55% in size
#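 Chicken DT40 Tdp1-/- cells complemented with human TDP1, 400 cells/well, exposed to compounds plus 20 nM camptothecin for at least 48 h at 37 C; viability read as ATP content by CellTiter-Glo luminescence.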
# VDR inh: vitamin D3 receptor (human) inhibition; VDR-SRC2-3 peptide fluorescence polarization, 2 h; Potency, µM, inactives show max response, negative = inhibition, hits mostly inhibitors; 400,000 tested, 0.93% active; P11473
#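 Two reagent solutions held at 4 deg C in the dark were dispensed, compounds pinned at 23 nl, and the mixture incubated 2 h at room temperature. Read-out: fluorescence polarization of VDR–SRC2-3 peptide binding.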
# TDP1 inh: inhibitors of human tyrosyl-DNA phosphodiesterase TDP1 | Potency, µM (titrated, usually from 130 µM), without a hit: at the highest dose activity change, negative = inhibition, usual class: inhibitors | recombinant TDP1, AlphaScreen DNA substrate cleavage | AID 485290 | Q9NUW8 | 350,000 tested, 0.28% active; further: nearly all actives have a fitted effect of over 40% in size
# Target sequence (Q9NUW8 whole entry, looked up): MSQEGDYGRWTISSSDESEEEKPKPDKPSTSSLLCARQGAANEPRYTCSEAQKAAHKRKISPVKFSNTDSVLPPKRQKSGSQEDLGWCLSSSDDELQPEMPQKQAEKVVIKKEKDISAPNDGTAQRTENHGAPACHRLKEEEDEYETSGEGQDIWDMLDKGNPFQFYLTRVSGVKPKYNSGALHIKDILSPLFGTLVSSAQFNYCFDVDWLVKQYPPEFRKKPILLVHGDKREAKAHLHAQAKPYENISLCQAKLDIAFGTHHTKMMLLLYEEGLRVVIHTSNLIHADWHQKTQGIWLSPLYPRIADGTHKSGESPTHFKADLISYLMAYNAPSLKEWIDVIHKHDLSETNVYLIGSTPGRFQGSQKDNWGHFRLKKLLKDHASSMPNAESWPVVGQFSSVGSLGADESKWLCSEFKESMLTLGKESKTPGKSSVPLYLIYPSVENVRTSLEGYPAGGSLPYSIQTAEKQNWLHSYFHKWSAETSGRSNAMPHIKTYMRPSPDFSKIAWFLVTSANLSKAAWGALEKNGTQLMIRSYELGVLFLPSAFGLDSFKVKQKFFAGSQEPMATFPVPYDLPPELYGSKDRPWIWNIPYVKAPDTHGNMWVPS
#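 Recombinant human Tdp1 (E. coli-expressed, 1 nM final) preincubated with compounds 15 min at room temperature, then 5'-biotin/3'-phosphotyrosine-FITC DNA substrate (15 nM final) added for 5 min. AlphaScreen beads (10 ug/ml final) added 10 min; cleavage lowers signal.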
# TDP1 cell noCPT: qHTS for Inhibitors of human tyrosyl-DNA phosphodiesterase 1 (TDP1): qHTS in cells in absence of CPT | DT40 Tdp1-/- hTDP1 cells, no CPT, ATP luminescence, 48 h | Potency, µM (top dose mostly 46.2 µM), for the others: top-dose activity change, negative = growth inhibition, actives largely listed as inhibitors | 420,000 tested, 15% active | AID 686978, 2013; further: nearly all actives have a fitted effect of over 55% in size
#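 Growth kinetics read by CellTiter-Glo luminescence after ≥48 hr at 37 °C. Cells: DT40 Tdp1-/- stably carrying human TDP1, 400 per well, compound exposure in the absence of CPT (DMSO vehicle).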
# Numbers without * were called inactive; ? = inconclusive; nt = no result shown; [ ] = dose if it differs, or a comment. The list is not random: actives were taken first. Their share in the collection is about 18%. The call rests on the fitted dose curve; in most records, active means well fitted curve in the direction sought with a large enough effect; inconclusive means small, poorly fitted or top-dose-only effect, or another doubt; inactive means no such curve, though single readings can be large; an effect the other way counts as inactive or inconclusive. On the % scale 0 is the no-effect control and ±100 the full control effect; potency means the concentration at half of the fitted maximal effect.
SMILES,PLK1 PBD inh,KAT2A inh,TDP1 cell CPT,VDR inh,TDP1 inh,TDP1 cell noCPT
COc1ccc(C(=O)Nc2cccc(NC(=O)c3cccs3)c2)cc1OC,-8%,-6%,15µM*,0%,nt,13µM*
Cc1cn([C@H]2C[C@H](O)[C@@H](CNCc3cnc(N4CCOCC4)s3)O2)c(=O)[nH]c1=O,0%,nt,-28%,nt,nt,9%
CCCCN(C)C(=O)CSc1nc2ccccc2nc1Cc1ccc(C)cc1,nt,-7%,?,12%,0%,16µM*
CCOC(=O)N1CCC(NS(=O)(=O)c2ccc(NC(C)=O)c(Cl)c2)CC1,-2%,-4%,23µM*,3%,0%,8.2µM*
O=C1c2ccccc2C(=O)N1CCCCc1cn(C[C@H]2CC[C@@H]([C@@H]3CC[C@H](Cn4cc(CCCCN5C(=O)c6ccccc6C5=O)nn4)O3)O2)nn1,1%,-3%,16µM*,-8%,3%,16µM*
CCOC(=O)C1=C(C)NC(C)=C(C(=O)OCC)C1c1ccc(Br)o1,5%,-15%,9.2µM*,-17%,4%,23µM*
CN(C)c1ncc2nc(-c3ccc(Cl)cc3)c(=O)n(C[C@H]3CCCO3)c2n1,nt,-2%,9%,-9%,nt,16%
CCCCCCCN[C@H]1CCC[C@@H]1CCCCCCC(=O)O,nt,nt,nt,9%,7%,nt
N#Cc1ccc(C(=O)Nc2ccccc2-c2nc3ccccc3s2)c(F)c1,nt,-8%,nt,15%,6%,nt
CCOc1ccc(N(CC(=O)NCc2ccc(F)cc2)C(=O)c2snc(C(N)=O)c2N)cc1,-1%,-3%,4%,-14%,12%,-14%
COc1ccc(NC(=O)CCCN2C(=O)C(c3ccccc3)Oc3cccnc32)c(OC)c1 (configuration not stated),-14%,-1%,18µM*,-3%,1%,23µM*
CCOc1ccc(NC(=O)c2oc(=O)c3ccccc3c2-c2ccc(C)cc2)cc1,nt,-8%,?,4%,12%,?
O=C1c2ccccc2S(=O)N1c1cccc(F)c1 (configuration not stated),24µM*,nt,-20%,nt,nt,-28%
Cc1ccc(C)[n+](CC(=O)c2ccc(-c3ccccc3)cc2)c1,-7%,-3%,2.6µM*,14%,8%,1.8µM*
C(=Nc1ccc(/C=C/c2ccnc3ccccc23)cc1)c1ccco1,nt,nt,16µM*,nt,nt,13µM*
CNC(=O)c1c(O)c2cccc3c2n(c1=O)CCC3,-16%,3%,-24%,-13%,nt,?
CCc1nc2c(OCC(=O)C(C)(C)C)cccn2c1N(C)C(=O)Nc1ccccc1OC,-10%,nt,?,nt,nt,-27%
COCCN1C(=O)c2oc3cc(C)cc(C)c3c(=O)c2C1c1cccc(O)c1 (configuration not stated),nt,-4%,5%,3%,7%,-20%
Cc1coc2c1c(C)cc1oc(=O)c(CC(=O)NCCc3ccc(Cl)cc3)c(C)c12,nt,-3%,-23%,15%,9%,?
N#C/C(=C/c1ccc(O)cc1)c1nc(-c2ccc(-c3ccccc3)cc2)cs1,nt,-7%,?,-1%,2%[12.3 µM],?
COc1ccc(CCNC(=O)COc2coc(CN3c4ccccc4CC3C)cc2=O)cc1OC (configuration not stated),-4%,-11%,?,-17%,1%,16µM*
C/C=C(\C)C(=O)NCCN1C2=NC[C@@H](C)N2C[C@H]1Cc1ccc(O)cc1,-5%,-2%,1%,-9%,4%,2%
COc1cc2ccccc2cc1C(=O)Nc1ccc(Cl)c(-c2nc3ccccc3o2)c1,nt,9%,?,-5%,0%[12.3 µM],23µM*
COc1cc2ccccc2cc1C(=O)OCc1nc2ccsc2c(=O)[nH]1,-2%,-2%,5.8µM*,12%,1%,?
COc1ccccc1NC(=O)Nc1nc(C(N)Cc2ccc(Cl)cc2)cs1 (configuration not stated),-3%,nt,9.2µM*,nt,nt,23µM*
SMILES,PLK1 PBD inh,KAT2A inh,TDP1 cell CPT,VDR inh,TDP1 inh,TDP1 cell noCPT
CSc1ccc(CN2CCN(Cc3ccc([N+](=O)[O-])cc3)CC2)cc1,6%,-8%,?,-15%,-2%,21µM*
CC(=O)c1cccc(NC(=O)CCc2c(C)nc3c(-c4ccc(F)cc4)c(C)nn3c2C)c1,nt,-6%,2.6µM*,-8%,0%,?
Cc1ccc(-c2cc(C(F)F)nc(S(C)(=O)=O)n2)cc1,-28%,-5%,0.92µM*,-23%,-5%,1.3µM*
COc1ccc(/C=N/NC(=O)CN(c2ccc(OC)cc2)S(=O)(=O)c2ccccc2)cc1,27µM*,-11%,?,-17%,0%,?
Cc1cc(C)c(C(=O)COC(=O)C2CCN(c3ccc(C(F)(F)F)cn3)CC2)cc1C,-13%,-8%,?,-2%,nt,?
COc1ccc(OC)c(NC(=O)/C=C/c2ccc(S(=O)(=O)N3CCOCC3)cc2)c1,-14%,-17%,26µM*,10%,-7%,?
Cc1ccc2nc(-c3cccc(Br)c3)c(Cc3ccccn3)n2c1,0%,nt,21µM*,nt,nt,?
CCOc1ccc(N(CC(=O)NCc2ccc(F)cc2)C(=O)c2ccco2)cc1,-17%,-4%,2%,-5%,0%,?
Clc1ccc(CN2CCN(c3ncccn3)CC2)cc1Cl,-1%,2%,-25%,7%,nt,?
O=CNc1cc(-c2cccc(F)c2)cn2c(-c3ccc(F)c(Cl)c3)cnc12,-18%,nt,23µM*,nt,nt,12µM*
O=C1Nc2cc(C(=O)NCCCN3CCCC3)ccc2S/C1=C/c1ccccc1F,-4%,-6%,18µM*,-13%,7%,?
COc1cc(C(=O)OC2CC[C@]3(C)C4CCC5[C@]6(O)CC(O)[C@]7(O)C(CN8CC(C)CCC8[C@]7(C)O)[C@]6(O)C[C@@]53O[C@]24O)cc(OC)c1OC (some centres not stated),nt,3%,0%,0%,10%[56.1 µM],-2%
CCOc1ccc(-n2c(SCc3cc(=O)oc4cc(C)ccc34)nnc2-c2cccnc2)cc1,3%,-3%,?,-4%,3%,?
CSc1nnc2c3cc(C)ccc3n(Cc3ccccc3)c2n1,-9%,-6%,?,-14%,-2%,12µM*
COc1ccc(-c2ccc(C(=O)NCc3ccc(N(C)C)cc3)c3occc23)c(C)c1,-5%,nt,?,nt,nt,16µM*

# Compound activity (PubChem)
